Compound activity deposited in PubChem BioAssay by National Center for Advancing Translational Sciences (NCATS).
Pf Dd2 inh = qHTS Primary assay for Inhibitors of Plasmodium falciparum Dd2 growth in vitro; 120,000 compounds, 4.3% hits; AID 1347417, 2020; P. falciparum Dd2 growth, SYBR Green, 72 h; Potency, µM (series often up to 28.9 µM), without a hit: at the top dose activity, negative = inhibition, most hits filed as inhibitors; active = well fitted inhibition curve with a large enough effect;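 note: plate controls were DMSO vehicle for no effect and reference drug for full effect; nearly all actives have a fitted effect of over 65% in size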
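Infected erythrocytes (Dd2, 0.3% parasitemia, 2.5% hematocrit final) are added to compound in RPMI-1640/Albumax II medium, grown 72 h at 37C in low oxygen, then lysed with saponin/Triton-X containing SYBR Green and read by fluorescence.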
The depositor's hits bear a star; i = inactive; [ ] = dose if it differs, or a comment. The entries come from a sample that favours hits as a whole. Potency is the fitted concentration of half-maximal effect.

SMILES | Pf Dd2 inh
NC(=O)Cc1c[nH]c2ncc(-c3cccc(F)c3)cc12 | -22%[44.1 µM]
Cc1cccc(N2CCN(C(c3ccc(F)cc3)c3nnc(-c4ccccc4)o3)CC2)c1C (configuration not stated) | 11µM*
O=C(c1cccc(C(F)(F)F)c1)N1CC(CO)C2(CCNCC2)C1 (configuration not stated) | 6%
CC(=O)N1CCCc2cc(S(=O)(=O)N3CCN(c4cccc(C(F)(F)F)c4)CC3)ccc21 | -14%
CC(C)CNC(=O)CN1CN(c2ccccc2)C2(CCN(C(=O)NC3CCCCC3)CC2)C1=O | 1.6µM*
Cc1ccccc1CCC(=O)N1CCC2(CC1)C(C(=O)O)CC(=O)N2C (configuration not stated) | -2%
O=C(Cn1nnc(-c2ccccc2Cl)n1)Nc1ccc(Br)cc1 | 37%
COCCNC(=O)c1cnc2c(c1)N(C(=O)Cc1ccc(C(C)C)cc1)CCC2 | -4%[44.1 µM]
Cc1cc(F)ccc1NC(=O)Cn1nc(N2CCN(c3ccccc3)CC2)ccc1=O | 9%
O=C(CN1C(=O)C2(SCC(=O)N2c2ccccc2)c2ccccc21)NCCc1ccccc1 (configuration not stated) | 16%
O=C(c1ccc([N+](=O)[O-])cc1)N(Cc1ccco1)c1ccccn1 | 38%
CCc1ccc(C(=O)c2cn(CC(=O)Nc3ccc(F)c(F)c3)c3cc(OC)c(OC)cc3c2=O)cc1 | i
CC(C)CN1C(=O)c2ccccc2C(C(=O)Nc2nncs2)C12CCCC2 (configuration not stated) | 13µM*
CCOc1cccc2cc(-c3cn4c(n3)sc3ccccc34)c(=O)oc12 | 12%
C#CCN1C(=O)C(O)(CC(=O)c2ccc(OC)c(OC)c2)c2cc(Br)ccc21 (configuration not stated) | -15%
CCC(Sc1nc2nccnc2c(=O)n1Cc1ccccc1Cl)C(=O)NC1CCCCC1 (configuration not stated) | -22%
COc1ccc(CC(=O)N2CCc3cc(OC)c(OC)cc3C2COc2ccc(OC)cc2)cc1 (configuration not stated) | 7.9µM*
Oc1ccccc1CN1CCNc2cc(Nc3ccccc3)ncc2C1 | 5µM*
COc1ccc(CCNC(=O)c2noc(-c3ccccc3F)n2)cc1OC | -4%
COc1ccc(-c2oc3ncn4nc(-c5cccc(C)c5)nc4c3c2-c2ccc(OC)cc2)cc1 | 24%
CCCCN1CCN(c2nc(-c3ccccc3)nc3c2CCNC3)CC1=O | 11µM*
COc1ccc(Cl)cc1NC(=O)c1cnc(SC)nc1-c1ccccc1 | 8%
O=C(Cc1ccccn1)NC1CCN(c2nc3ncccc3o2)CC1 | 16%
O=C(c1ccc(Cl)s1)N1CCCC2(COc3ccccc3S(=O)(=O)N2)C1 (configuration not stated) | 8%
CCNC(=O)N(C1CC1)C1CCOC2(CCN(C(=O)Cc3cccc(OC)c3)CC2)C1 (configuration not stated) | -18%
SMILES | Pf Dd2 inh
COCC[C@]1(O)CCN(C(=O)CCCc2ccccc2)C[C@H]1C | -8%
COc1ccccc1CNC(=O)CSc1ncc2c(n1)-c1ccccc1N(Cc1ccc(C)cc1)S2(=O)=O | -29%
CCCOc1ccc(C(=O)NCC2OCCc3ccccc32)cc1 (configuration not stated) | 10%
O=C(N[C@@H]1CN(Cc2ccccc2)C[C@H]1CO)c1ccnnc1 | 9%
COc1cc(CNc2ccc3[nH]c(=O)[nH]c3c2)cc(Cl)c1OCc1ccc(F)cc1 | -26%
COCCN1C(=O)c2cccn2CC1CNC(=O)c1[nH]nc2c1COc1ccccc1-2 (configuration not stated) | -5%
COCc1ccc2c(c1)c(OC(C)(C)C(=O)NCC(F)(F)F)nn2Cc1ccccc1 | i
Cc1ccc(NC2=C(c3ccc(C(F)(F)F)cc3)C(=O)c3ccccc32)cc1C | 0.79µM*
NC(=O)COc1ccc(C(=O)N[C@@H]2CN(Cc3ccccn3)CCC[C@H]2O)cc1 | -27%[44.1 µM]
CN1C(=O)[C@@H]2C[C@@H](CN2Cc2ccccc2)Oc2ccccc21 | i
Cc1cn(CC(=O)N2C[C@@H](NS(C)(=O)=O)[C@H](C(C)C)C2)c(=O)[nH]c1=O | -2%
COc1ccc(CN2C(=O)[C@@H]3C[C@@H](CN3C3CCCC3)Oc3ccccc32)cc1 | 10µM*
O=C(Nc1ccc2c(c1)OCO2)C1CCCN(c2cnn(Cc3ccccc3)c(=O)c2)C1 (configuration not stated) | 10µM*
COCCN1C(=O)c2ccccc2C(C(=O)Nc2ccc(OC)c(Cl)c2)C12CCCC2 (configuration not stated) | -8%
CCc1nc(NC(=O)C2c3ccccc3C(=O)N(CCOC)C23CCCC3)sc1C (configuration not stated) | 2µM*
COc1ccc(NC(=O)CC2CCCCN(C)C2=O)cc1C(F)(F)F (configuration not stated) | i
O=C1NCC2(CCN(CC3CCCCC3)CC2)Oc2ccccc21 | 3%
c1cc(-c2noc([C@@H]3CCCN3Cc3ncc[nH]3)n2)cc(N2CCOCC2)n1 | 13%[44.1 µM]
CCOc1ccc(-c2cc3nc(C4CCN(C(=O)OC(C)(C)C)CC4)c(C(=O)Nc4cc(OC)ccc4OC)cn3n2)cc1 | 4µM*
O=C(NCCc1ccc(Cl)cc1)c1nc(-c2ccccc2)c2ccccn12 | -7%
CC(C)NC(=O)c1cc2c(Cl)nc3ccccc3c2s1 | 3%
COc1ccc(-c2nc(C)nc3c2CN(Cc2ccc(NC(C)=O)cc2)CC3)cc1 | i
COCCNC(=O)c1nc2c(o1)CCN(Cc1ccc(OC)cc1)CC2 | -16%[44.1 µM]
COc1ccc(Cl)cc1-c1ccc2c(c1)C(=O)N1CC[C@H](NC(=O)c3cccs3)[C@H]1C(=O)N2 | 7.9µM*
O=C(c1ccc2c(c1)N(Cc1cccc(F)c1)C(=O)c1ccccc1S2)N1CCCC1 | i
SMILES | Pf Dd2 inh
CCOC(=O)c1cc2c(=O)n3ccccc3nc2n(Cc2ccco2)c1=NC(=O)c1cccc(F)c1 | -7%
Cn1c(=O)cc(SCC(=O)N2CCN(c3ccccc3F)CC2)c2cc(Cl)ccc21 | 47%
COc1ccc2cc(C3CN(C(=O)CCc4n[nH]c(C)n4)CCO3)ccc2c1 (configuration not stated) | -6%
CCN1CCN(Cc2cn(-c3ccccc3F)nc2-c2cc(C)sc2C)CC1 | 11µM*
Cc1ccc(-c2nc(-c3cc4cccc(OCc5ccccc5F)c4oc3=O)no2)cc1 | 23%
O[C@@H]1CN(Cc2ccc(-n3cccn3)cc2)CC[C@H]1c1ccc(F)cc1 | 3.5µM*
CC1(C(=O)NC2CCCCC2)Cc2ccccc2C(=O)N1Cc1ccccc1Cl (configuration not stated) | -11%
CCOc1ccc(N(C(=O)Cn2nnc3ccccc32)C(C(=O)NCc2ccccc2)c2ccc(OC)cc2)cc1 (configuration not stated) | -22%
Cc1ccc(NC(=O)c2cc(S(=O)(=O)N3CCCc4ccccc43)ccc2F)cc1F | -23%
COc1ccc2c(c1)CCc1sc(NC(=O)c3cccc(Br)c3)nc1-2 | -16%
N#Cc1cccc(CN2C[C@H](O)C[C@H]2c2nc(-c3ccc(F)cc3)no2)c1 | i
Cc1cc(C(=O)N2CCN(c3ccc(F)cc3)CC2)c2c(C)nn(-c3cccc(Cl)c3C)c2n1 | 25%
